Outcome and AC50 data for 13 compounds are collected here from PubChem BioAssay (EPA / NIEHS).

The source made the active and inactive calls. How the source made its calls: active means hit-call score of the fitted dose curve at least 0.9, where 1 is the maximum; inactive means score below 0.9.

Read-out in one experiment: Decorin, DCN (gene 1634)
The experiment is described as follows: BSK_MyoF_Decorin: BioMAP Diversity Plus: MyoF Assay for Decorin Biomarker Activity (AID 2284265). Conditions: primary human lung fibroblasts. The gist of the method: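 Human lung fibroblast cultures were dosed for 24 h, and decorin was then measured by ELISA. Parallel cultures were stained with sulforhodamine B for total protein as a cytotoxicity check. Gain of signal was fitted relative to DMSO.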

Experiment [1] can be described thus: BSK_MyoF_SRB: Viability Assessment in the BioMAP Diversity Plus: MyoF Assay (AID 2284267).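 Further: total protein by SRB absorbance in parallel cultures as cytotoxicity measure; cells assessed 24 h after compound addition.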 The settings on record: primary human lung fibroblasts. The gist of the method:
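In this viability endpoint, fibroblasts from human lung are treated for 24 h, TCA-fixed, SRB-stained (0.1%) and read at 560 nm. Gain of signal relative to DMSO defines activity.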

Read-out in experiment [2]: Matrix Metallopeptidase 1 (MMP1), MMP1 (gene 4312)
The experiment is described as follows: BSK_MyoF_MMP1: BioMAP Diversity Plus: MyoF Assay for Matrix Metallopeptidase 1 (MMP1) Biomarker Activity (AID 2284268). The settings on record: primary human lung fibroblasts. In short, it runs like this: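 Human lung fibroblast primary cells; MMP1 measured by ELISA 24 h after dosing, fitted in the positive direction relative to DMSO. Parallel SRB staining (0.1%, after 10% TCA fixation, 560 nm) assesses overt cytotoxicity.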

Read-out in experiment [3]: TIMP metallopeptidase inhibitor 1 (TIMP1), TIMP1 (gene 7076)
Description: BSK_MyoF_TIMP1: BioMAP Diversity Plus: MyoF Assay for TIMP metallopeptidase inhibitor 1 (TIMP1) Biomarker Activity (AID 2284269). The settings on record: primary human lung fibroblasts. In short, it runs like this:
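Fibroblasts from human lung are dosed with chemical, cultured 24 h, and assayed for TIMP-1 by ELISA. Increases over the DMSO baseline are scored, with SRB total-protein staining run in parallel for cytotoxicity.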

Read-out in experiment [4]: KRT18 (gene 3875)
The experiment is described as follows: BSK_BF4T_Keratin818: BioMAP Diversity Plus: BF4T Assay for Keratin 818 Biomarker Activity (AID 2284266). Conditions: primary human bronchial epithelial cells with fibroblasts. In short, it runs like this: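 Keratin 8/18 levels quantified by ELISA after 24 h chemical treatment of bronchial epithelial cell/dermal fibroblast co-cultures, fitted in positive direction relative to DMSO. Parallel SRB staining tracks overt cytotoxicity.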

Read-out in experiment [5]: Matrix Metallopeptidase 3 (MMP3), MMP3 (gene 4314)
The experiment is described as follows: BSK_BF4T_MMP3: BioMAP Diversity Plus: BF4T Assay for Matrix Metallopeptidase 3 (MMP3) Biomarker Activity (AID 2284271). The settings on record: primary human bronchial epithelial cells with fibroblasts. The gist of the method: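 MMP-3 level read by ELISA after 24 h chemical exposure of bronchial epithelial cell/dermal fibroblast co-cultures, fitted upward relative to DMSO. Parallel cultures stained with 0.1% SRB after TCA fixation gauge overt cytotoxicity.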

Read-out in experiment [6]: Tissue plasminogen activator (tPA), PLAT (gene 5327)
The experiment is described as follows: BSK_BF4T_tPA: BioMAP Diversity Plus: BF4T Assay for Tissue plasminogen activator (tPA) Biomarker Activity (AID 2284272). The settings on record: primary human bronchial epithelial cells with fibroblasts. The gist of the method: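 tPA level quantified by ELISA at 24 h post-treatment in bronchial epithelial/dermal fibroblast co-cultures, gain of signal scored against DMSO baseline. Parallel cultures stained with 0.1% SRB (560 nm) to flag overt cytotoxicity.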

Read-out in experiment [7]: Matrix Metallopeptidase 9 (MMP9), MMP9 (gene 4318)
Description: BSK_BF4T_MMP9: BioMAP Diversity Plus: BF4T Assay for Matrix Metallopeptidase 9 (MMP9) Biomarker Activity (AID 2284276). Conditions: primary human bronchial epithelial cells with fibroblasts. In short, it runs like this:
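MMP-9 levels were measured by ELISA after 24 h exposure of bronchial epithelial cell/dermal fibroblast co-cultures, with DMSO as baseline. Parallel cultures were stained with 0.1% SRB after TCA fixation, read at 560 nm, to flag overt cytotoxicity.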

Read-out in experiment [8]: Intercellular Adhesion Molecule 1 (ICAM1), ICAM1 (gene 3383)
Description: BSK_BE3C_ICAM1: BioMAP Diversity Plus: BE3C Assay for Intercellular Adhesion Molecule 1 (ICAM1) Biomarker Activity (AID 2284278).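 Further: cell-surface ICAM-1 protein level quantified by ELISA.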 Conditions: primary human bronchial epithelial cells. The gist of the method: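 hu bronchial epithelial primary cells, 24 h cpd exposure, ICAM-1 ELISA; gain-of-signal fit vs DMSO baseline.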

Read-out in experiment [9]: Interferon-inducible T-cell alpha chemoattractant (ITAC), CXCL11 (gene 6373)
The experiment is described as follows: BSK_BE3C_ITAC: BioMAP Diversity Plus: BE3C Assay for Interferon-inducible T-cell alpha chemoattractant (ITAC) Biomarker Activity (AID 2284279). Conditions: primary human bronchial epithelial cells. The gist of the method:
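BE3C cells (human primary bronchial epithelium), 24 h compound exposure, I-TAC by ELISA, DMSO = negative control/baseline, positive fitting direction.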

Read-out in experiment [10]: Interleukin-8 (IL8), CXCL8 (gene 3576)
The experiment is described as follows: BSK_BE3C_IL8: BioMAP Diversity Plus: BE3C Assay for Interleukin-8 (IL8) Biomarker Activity (AID 2284280). Conditions: primary human bronchial epithelial cells. In short, it runs like this: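 Primary human bronchial epithelial cells (BE3C system) were exposed to test chemical for 24 h, and IL-8 levels were then measured by ELISA. Activity was fitted in the positive (gain-of-signal) direction against a DMSO negative-control baseline.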

Read-out in experiment [11]: Epidermal growth factor receptor (EGFR), EGFR (gene 1956)
Description: BSK_BE3C_EGFR: BioMAP Diversity Plus: BE3C Assay for Epidermal growth factor receptor (EGFR) Biomarker Activity (AID 2284281). Conditions: primary human bronchial epithelial cells. In short, it runs like this:
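Human primary bronchial epithelial cells were exposed to compound for 24 h, and cell-surface EGFR was then quantified by ELISA. Activity was fitted in the positive direction against the DMSO vehicle baseline.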

Read-out in experiment [12]: KRT18 (gene 3875)
Description: BSK_BE3C_Keratin818: BioMAP Diversity Plus: BE3C Assay for Keratin 818 Biomarker Activity (AID 2284282). Conditions: primary human bronchial epithelial cells. The gist of the method: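 In this multiplexed primary-cell system, bronchial epithelial cells were dosed and harvested at 24 h. Keratin 8/18 was determined by ELISA and analysed for increases over DMSO controls.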

Read-out in experiment [13]: Matrix Metallopeptidase 9 (MMP9), MMP9 (gene 4318)
Description: BSK_BE3C_MMP9: BioMAP Diversity Plus: BE3C Assay for Matrix Metallopeptidase 9 (MMP9) Biomarker Activity (AID 2284283). Conditions: primary human bronchial epithelial cells. In short, it runs like this:
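Human primary bronchial epithelial cells exposed 24 h to compound. MMP9 quantified by ELISA. SRB total-protein staining of parallel cultures assesses cytotoxicity. Positive-direction fit relative to DMSO.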

Read-out in experiment [14]: Plasminogen activator inhibitor-1 (PAI1), SERPINE1 (gene 5054)
The experiment is described as follows: BSK_CASM3C_PAI1: BioMAP Diversity Plus: CASM3C Assay for Plasminogen activator inhibitor-1 (PAI1) Biomarker Activity (AID 2284284).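 Further: PAI-1 protein level measured by ELISA 24 h after dosing.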 Conditions: primary human coronary artery smooth muscle cells.

Read-out in experiment [15]: urokinase Plasminogen Activator (uPA), PLAU (gene 5328)
Description: BSK_BF4T_uPA: BioMAP Diversity Plus: BF4T Assay for urokinase Plasminogen Activator (uPA) Biomarker Activity (AID 2284275). The settings on record: primary human bronchial epithelial cells with fibroblasts. The gist of the method: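 uPA levels measured by ELISA at 24 hours in BF4T cultures (bronchial epithelial cells plus dermal fibroblasts) and compared with DMSO; cytotoxicity tracked in parallel cultures by sulforhodamine B staining.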

As to `Nc1ccc([N+](=O)[O-])cc1O`, the outcome with Decorin, DCN (gene 1634) was “inactive”; in experiment [1], “inactive”; in [2], “inactive”; in [3], “inactive”.

On to `C#C[C@]1(O)CC[C@H]2[C@@H]3CCc4cc(OC)ccc4[C@H]3CC[C@@]21C`, for which the outcome with Decorin, DCN (gene 1634) was “inactive”; in experiment [1], “inactive”; in experiment [3], “inactive”. Moreover, in [2], the AC50 was 20 µM (active).

In the case of `CCCCCCCOC(=O)c1ccccc1C(=O)OCCCCCCC`, the outcome with Decorin, DCN (gene 1634) was “inactive”; in experiment [1] it was “inactive”; in experiment [2] it was “inactive”; in [3] it was “inactive”.

As for `CCCCOCCOCCOC(=O)CCCCC(=O)OCCOCCOCCCC`, the outcome with Decorin, DCN (gene 1634) is “inactive”; in experiment [1], “inactive”; in experiment [2] it was “inactive”; in experiment [3], “inactive”.

With `O=C(O)C(F)(F)C(F)(F)C(F)(F)F`, the outcome in the experiment with Decorin, DCN (gene 1634) was “inactive”; in the experiment with KRT18 (gene 3875) [4], “inactive”; in experiment [1] it was “inactive”; in [2], “inactive”; in experiment [3], “inactive”; in [5], “inactive”. Moreover, the result in [6], in [7], in experiment [8], in experiment [9], in experiment [10] and in experiment [11] was inactive. The result (in the experiment with KRT18 (gene 3875) [12]; in experiment [13]; in experiment [14]) was inactive.

Regarding `CCCCCCC(C)OC(=O)CCCCC(=O)OC(C)CCCCCC` (stereo not given), the outcome is “inactive” with Decorin, DCN (gene 1634); “inactive” in [1]; “inactive” in experiment [2]; “inactive” in [3].

For the compound `Oc1ccc(Nc2ccccc2)cc1`, the outcome with Decorin, DCN (gene 1634) is “inactive”; in experiment [1] it was “inactive”; in [2], “inactive”; in experiment [3], “inactive”.

On to `C=C(C)C(=O)OCC(F)(F)C(F)(F)C(F)(F)F`, for which the outcome with Decorin, DCN (gene 1634) is “inactive”; with KRT18 (gene 3875) [4], “inactive”; in experiment [1], “inactive”; in [2], “inactive”; in experiment [3], “inactive”; in experiment [5], “inactive”. Further, the outcome in experiment [6], in experiment [7], in [8], in experiment [9], in experiment [10] and in [11] was inactive. Also, the result (with KRT18 (gene 3875) [12]; in experiment [13]; in experiment [14]) was inactive.

`CCCCNc1ccccc1`: the outcome in the experiment with Decorin, DCN (gene 1634) was “inactive”; in experiment [1], “inactive”; in experiment [2], “inactive”; in experiment [3], “inactive”.

As for `CCc1c(Br)c(Br)c(Br)c(Br)c1Br`, the outcome with Decorin, DCN (gene 1634) was “inactive”; in experiment [1] it was “inactive”; in [3] it was “inactive”. For the same compound, the AC50 in [2] is 13.2 µM (active).

`O[Si](c1ccccc1)(c1ccccc1)c1ccccc1`: the outcome with Decorin, DCN (gene 1634) was “inactive”; in experiment [3], “inactive”. In addition, the results for the AC50 in experiment [1] and in experiment [2] were 23.8 µM (active) and 13.9 µM (active), respectively.

As to `COC(=O)CCC(F)(F)C(F)(F)C(F)(F)C(F)(F)F`, the outcome is “inactive” in the experiment with Decorin, DCN (gene 1634); “inactive” in the experiment with KRT18 (gene 3875) [4]; “inactive” in experiment [1]; “inactive” in experiment [2]; “inactive” in experiment [3]; “inactive” in experiment [5]. The outcome in [6], in [15], in [7], in [8], in [10] and in experiment [11] was inactive. In addition, the outcome (in the experiment with KRT18 (gene 3875) [12]; in [13]; in experiment [14]) was inactive.

Turning to `O=C(O)C(F)(OC(F)(F)C(F)(OC(F)(F)C(F)(OC(F)(F)C(F)(F)C(F)(F)F)C(F)(F)F)C(F)(F)F)C(F)(F)F` (stereo not given), the outcome with Decorin, DCN (gene 1634) is “inactive”; with KRT18 (gene 3875) [4] it was “inactive”; in experiment [1], “inactive”; in [2], “inactive”; in experiment [3], “inactive”; in experiment [5], “inactive”. The result (in experiment [6]; in experiment [7]; in [8]; in experiment [10]; in experiment [11]; in the experiment with KRT18 (gene 3875) [12]) was inactive. Besides, the result in [13] and in [14] was inactive.

The term AC50 denotes the midpoint of the concentration-response curve, whichever way the signal moves.
